JMJD2A Tudor – qHTS Assay for Inhibitors of JMJD2A-Tudor Domain; AlphaScreen JMJD2A-Tudor / H3K4me3 peptide binding; Potency, µM (series often up to 114 µM), without a hit: top-dose activity change, negative = inhibition, hits mostly inhibitors; 4.4% of 390,000 active; AID 504339, 2011; further: potency means the concentration at half of the fitted maximal effect; on the % scale 0 is the no-effect control and ±100 the full control effect; nearly all actives have a fitted effect of over 50% in size
BAZ2B block – qHTS Assay for Inhibitors of BAZ2B. Bromodomain adjacent to zinc finger domain protein 2B (Homo sapiens), Q9UIF8. AlphaScreen BAZ2B-H3K14Ac peptide displacement. Potency, µM (titrated, usually from 114 µM), for the others: top-dose activity change, negative = inhibition, most hits filed as inhibitors. 4.4% of 360,000 active; further: potency means the concentration at half of the fitted maximal effect; on the % scale 0 is the no-effect control and ±100 the full control effect; nearly all actives have a fitted effect of over 60% in size
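BAZ2B (50 nM) with biotin-H3(5-23)K14Ac peptide (50 nM) in PBS pH 7.4, 0.01% Tween-20, preformed 30 min, then compound 30 min at room temperature; top concentration 110uM. AlphaScreen streptavidin donor/nickel chelate acceptor beads (10 ug/mL final), 20 min dark, signal read.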
Six1-Eya2 blk – qHTS Assay for Inhibitors of the Six1/Eya2 Interaction; AID 651725, 2012; AlphaScreen GST-Six1/His-Eya2 binding, biochemical; active compounds read low; 0.56% of 360,000 active; activity change, % (concentration not given with the values); in the data active means activity change below about -65%; inconclusive means mostly about -30% to -63%; further: on the % scale 0 is the no-effect control and ±100 the full control effect
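Homogeneous AlphaScreen proximity assay pairing GST-Six1 with His-tagged Eya2 (added as 5X mix: 250 nM and 500 nM) in 50 mM Tris pH 8.0, 300 mM NaCl, 1 mM TCEP. Glutathione donor and nickel acceptor beads; 1 h, 37 °C, dark.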
TDP1 block – qHTS Assay for Inhibitors of Tyrosyl-DNA Phosphodiesterase (TDP1). Potency, µM (doses to about 130 µM), without a hit: top-dose activity change, negative = inhibition, actives largely listed as inhibitors. recombinant TDP1, AlphaScreen DNA substrate cleavage. 0.28% of 350,000 active. Tyrosyl-DNA phosphodiesterase 1 (Homo sapiens), Q9NUW8; further: potency means the concentration at half of the fitted maximal effect; on the % scale 0 is the no-effect control and ±100 the full control effect; nearly all actives have a fitted effect of over 40% in size
Target sequence (Q9NUW8 whole entry, looked up): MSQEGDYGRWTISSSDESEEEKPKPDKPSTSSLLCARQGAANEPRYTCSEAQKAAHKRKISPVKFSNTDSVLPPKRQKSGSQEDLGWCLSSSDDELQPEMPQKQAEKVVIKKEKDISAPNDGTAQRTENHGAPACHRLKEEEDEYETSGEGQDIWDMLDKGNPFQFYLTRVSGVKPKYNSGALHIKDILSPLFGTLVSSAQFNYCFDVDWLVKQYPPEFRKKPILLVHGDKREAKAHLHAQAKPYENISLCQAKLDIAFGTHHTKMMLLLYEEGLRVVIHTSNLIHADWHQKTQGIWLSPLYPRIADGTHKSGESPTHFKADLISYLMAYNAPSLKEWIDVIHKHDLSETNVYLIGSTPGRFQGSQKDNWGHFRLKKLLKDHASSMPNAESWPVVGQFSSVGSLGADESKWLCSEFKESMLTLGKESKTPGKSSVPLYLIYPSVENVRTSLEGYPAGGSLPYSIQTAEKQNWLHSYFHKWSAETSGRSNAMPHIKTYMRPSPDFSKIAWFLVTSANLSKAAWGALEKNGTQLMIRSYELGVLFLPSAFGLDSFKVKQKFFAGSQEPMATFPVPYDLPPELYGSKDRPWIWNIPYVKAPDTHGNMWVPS
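Enzyme-compound mixtures sat 15 min at room temperature, followed by a 5 min reaction with 15 nM final substrate and 10 min with AlphaScreen beads. Recombinant human Tdp1 was used at 1 nM final.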
CtBP-E1A blk – qHTS Assay for Inhibitors of the CtBP/E1A Interaction | CtBP / adenovirus E1A interaction (AlphaScreen) | AlphaScreen GST-E1A/His-CtBP binding, 1536-well; active compounds read low | activity change, % (test concentration not listed) | 0.49% of 340,000 active | AID 651724, 2012; in the data active means activity change below about -65%; inconclusive means mostly about -30% to -63%; further: on the % scale 0 is the no-effect control and ±100 the full control effect
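AlphaScreen with 125 nM GST-E1A and 125 nM His-CtBP (5X stocks) in Tris pH 8.0, 300 mM NaCl, BSA, Tween 20, TCEP. Compounds preincubated 2 h at 37 deg C, then glutathione donor/nickel acceptor beads added for 1 h at 37 deg C in dark.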
HP1b chromo inh – HTS for Inhibitors of HP1-beta Chromodomain Interactions with Methylated Histone Tails; Chromobox protein homolog 1 (Homo sapiens), P83916; AlphaScreen HP1-beta / biotin-H3K9me3 peptide binding; Potency, µM (titrated, usually from 114 µM), without a hit: top-dose activity change, negative = inhibition, hits mostly inhibitors; 0.56% of 390,000 active; AID 540317, 2011; further: potency means the concentration at half of the fitted maximal effect; nearly all actives have a fitted effect of over 70% in size
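Compound inhibition of the preformed complex between 50 nM HP1-beta and 50 nM biotinylated H3K9me3 peptide was read by AlphaScreen. Buffer was PBS pH 7.4 with 0.01% Tween-20. Incubations ran 30 min at room temperature, with 10 ug/mL donor/acceptor beads.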
Active calls of the source: *; [ ] = dose if it differs, or a comment. A selection: hits, their analogues and other compounds. The true share with any hit is near 5.3%. Unless noted, the call rests on the fitted dose curve; in most records, active means well fitted inhibition curve with a large enough effect; inconclusive means small, poorly fitted or top-dose-only effect; inactive means no such curve, though single readings can be large or run the other way.

How did COc1ccc(NC(=O)Cn2c(=O)oc3cc(S(=O)(=O)N4CCCC4)ccc32)cc1OC do in these assays?
JMJD2A Tudor: -23%; BAZ2B block: -17%; TDP1 block: -3%; HP1b chromo inh: 5%

How did CN1C(=O)/C(=C\c2cccc(OCc3ccccc3)c2)SC1=S do in these assays?
JMJD2A Tudor: -12%; BAZ2B block: inconclusive; Six1-Eya2 blk: 2; CtBP-E1A blk: 8; HP1b chromo inh: -7%

How did CCOC(=O)Cc1csc(-n2sc3ccccc3c2=O)n1 do in these assays?
JMJD2A Tudor: 18µM*; BAZ2B block: 5µM*; Six1-Eya2 blk: -12; TDP1 block: 7%; CtBP-E1A blk: -5; HP1b chromo inh: inconclusive

Results for COC(=O)Cn1cc(C(=O)C2CC2)c2ccccc21 ?
JMJD2A Tudor: 5%; BAZ2B block: 1%; Six1-Eya2 blk: 8; TDP1 block: 9%; CtBP-E1A blk: -2; HP1b chromo inh: 16%

What do the screens show for `CN(C)c1ccc(C(CNS(=O)(=O)c2ccc(F)cc2)c2c[nH]c3ccccc23)cc1` (stereo unspecified)?
JMJD2A Tudor: 25µM*; BAZ2B block: 18µM*; Six1-Eya2 blk: inconclusive; TDP1 block: 12%; CtBP-E1A blk: inconclusive; HP1b chromo inh: inconclusive

What do the screens show for `O=C(CNc1ccc2ccccc2c1)N/N=C/c1ccc(OC(=O)/C=C/c2ccco2)cc1`?
JMJD2A Tudor: -19%; BAZ2B block: -11%; Six1-Eya2 blk: inconclusive; TDP1 block: 6%; CtBP-E1A blk: -67*; HP1b chromo inh: -3%

Results for Cc1nnc(NC(=O)c2cc(-c3ccco3)nc3ccccc23)s1 ?
BAZ2B block: 40µM*; TDP1 block: -9%

What do the screens show for `CCc1ccccc1NC(=O)CN(Cc1ccccc1)S(=O)(=O)c1ccc(Br)cc1`?
JMJD2A Tudor: -12%; BAZ2B block: 2%; TDP1 block: 1%[2.28 µM]; HP1b chromo inh: 28%

How did CCSC1=NC2(CCN(C(=O)NC3CCCCC3)CC2)N=C1c1ccc(OC)cc1 do in these assays?
JMJD2A Tudor: -21%; BAZ2B block: 19%[57.1 µM]; TDP1 block: 3%; HP1b chromo inh: 31%

What do the screens show for `CCS(=O)(=O)c1ccc(N=Nc2ccc(O)c3ncccc23)c(OC)c1`?
JMJD2A Tudor: 20µM*; BAZ2B block: 5.6µM*; Six1-Eya2 blk: -83*; TDP1 block: 7%; CtBP-E1A blk: -93*; HP1b chromo inh: 50µM*

How did CCCCCCn1c(-c2cccs2)n[nH]c1=S do in these assays?
JMJD2A Tudor: 28µM*; BAZ2B block: -23%; Six1-Eya2 blk: 2; TDP1 block: 3%; CtBP-E1A blk: 0; HP1b chromo inh: -15%

Results for CCC[n+]1c2ccccc2cc2ccccc21 ?
JMJD2A Tudor: 20µM*; BAZ2B block: 45µM*; Six1-Eya2 blk: -2; CtBP-E1A blk: -3; HP1b chromo inh: -34%

What do the screens show for `Cc1nc(C)c(C(=O)NNS(=O)(=O)c2ccc3ccccc3c2)s1`?
JMJD2A Tudor: 25µM*; BAZ2B block: -17%; Six1-Eya2 blk: 10; TDP1 block: -2%; CtBP-E1A blk: 21; HP1b chromo inh: 17%

Results for COc1ccccc1NC(=O)C(=O)NCC(c1ccc2c(c1)OCO2)N1CCOCC1 (stereo unspecified) ?
JMJD2A Tudor: inconclusive; BAZ2B block: -3%; TDP1 block: 1%; HP1b chromo inh: 23%[57 µM]

What do the screens show for `Cc1ccc(CSc2nc3c([nH]c4ccccc43)c(=O)n2C)cc1`?
JMJD2A Tudor: -11%; BAZ2B block: 0%; TDP1 block: -2%; HP1b chromo inh: 19%[57 µM]

Results for COc1ccc(C)cc1Nc1nc2c(S(=O)(=O)c3cccc(Cl)c3)nnn2c2ccsc12 ?
JMJD2A Tudor: -14%; BAZ2B block: -11%; TDP1 block: 5%; HP1b chromo inh: 37%

How did C[C@]12C[C@@](C)(C=C1/C=C/c1ccccc1)C(=O)C[C@H]2c1ccccc1 do in these assays?
TDP1 block: 8%

Results for O=C(Cc1ccccc1)N(Cc1cccnc1)c1nc2c(F)cccc2s1 ?
JMJD2A Tudor: 40µM*; BAZ2B block: -6%; TDP1 block: -3%; HP1b chromo inh: 26%

Results for CCN=c1scc(C)n1/N=C/c1cc(Br)c(O)c(Br)c1 ?
JMJD2A Tudor: inconclusive; BAZ2B block: 45µM*; Six1-Eya2 blk: -10; TDP1 block: 5%; CtBP-E1A blk: -15; HP1b chromo inh: inconclusive

What do the screens show for `CCOC(=O)C1=C(c2ccccc2)N=c2s/c(=C\c3cc(OC)c(OC)c(OC)c3)c(=O)n2C1c1cccs1` (stereo unspecified)?
JMJD2A Tudor: -20%; BAZ2B block: inconclusive; Six1-Eya2 blk: -5; TDP1 block: -8%; CtBP-E1A blk: -4; HP1b chromo inh: 18%

Results for O=C(O)CSc1cc(NS(=O)(=O)c2ccc(Br)cc2)c2ccccc2c1O ?
JMJD2A Tudor: 20µM*; BAZ2B block: 35µM*; Six1-Eya2 blk: -29; HP1b chromo inh: 14µM*

What do the screens show for `N#CN1CCC(NS(=O)(=O)c2ccc(F)cc2)C1` (stereo unspecified)?
JMJD2A Tudor: -7%; TDP1 block: 0%

What do the screens show for `CCC1=Nc2cc(C(=O)N3CCCCC3)ccc2Sc2ccc(C)cc21`?
JMJD2A Tudor: inconclusive; BAZ2B block: -32%; Six1-Eya2 blk: -11; TDP1 block: 5%; CtBP-E1A blk: -12; HP1b chromo inh: 0%

What do the screens show for `Cc1ccc(NC(=O)c2sc(-n3nc(C)c(Cc4ccc5c(c4)OCO5)c3C)nc2C)cc1C`?
JMJD2A Tudor: -24%; BAZ2B block: -6%; TDP1 block: 5%; HP1b chromo inh: 28%

Results for O=c1cc(-c2ccccc2)n2c(SCc3ccc(F)cc3)nnc2[nH]1 ?
JMJD2A Tudor: -29%; BAZ2B block: 5%; TDP1 block: -3%; HP1b chromo inh: 60%

Results for COc1ccccc1NC(=O)N1CCCC1 ?
JMJD2A Tudor: -6%; BAZ2B block: 3%; Six1-Eya2 blk: 1; TDP1 block: -2%; CtBP-E1A blk: 2; HP1b chromo inh: 24%
